Assay [1] can be described thus: P-glycoprotein substrates identified in KB-3-1 adenocarcinoma cell line, qHTS therapeutic library screen (AID 1346986). Also: nearly all actives have a fitted effect of over 60% in size. In a few lines: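 Viability read by CellTiter-Glo after 72 h compound exposure in dose-response of KB-3-1 and KB-8-5-11 (P-gp-high) cells. Hits needed AC50 < 10 uM, >50% maximum response and curve class -1.1 to -2.4. Cherry-picks retested ± tariquidar, including pcDNA/MDR-19 HEK-293 pair.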

Assay [2] can be described thus: P-glycoprotein substrates identified in KB-8-5-11 adenocarcinoma cell line, qHTS therapeutic library screen (AID 1346987). Also: nearly all actives have a fitted effect of over 65% in size. As to activity change, negative = cytotoxicity: series mostly up to about 44 µM; % is scaled to controls: 0 for no effect and ±100 for the full control effect. In a few lines:
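Luminescence from CellTiter-Glo, read 5 min after addition, quantified survival of KB-8-5-11 (P-gp-overexpressing) cells exposed to compounds for 72 h. AC50 was derived from concentration-response curves.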

Records with an inconclusive call do not appear. Unmarked numbers belong to inactive results. Active and inactive are the calls of the source. Calls follow the shape of the dose curve; as a rule, active = well fitted curve in the direction sought with a large enough effect; inconclusive = small, poorly fitted or top-dose-only effect, or another doubt; inactive = no such curve, though single readings can be large; an effect the other way counts as inactive or inconclusive.

Regarding `CC(=O)O[C@H]1C[C@@H](O)C(C)(C)C2C[C@@H](OC(C)=O)[C@]3(C)C(CC[C@@]4(C)[C@H](c5ccoc5)OC(=O)[C@H]5O[C@]543)[C@]21C` (stereo partly drawn), the Potency result in assay [1] and in assay [2] was “inactive” in each case.
`O=C(Nc1ccn(Cc2c(F)cccc2C(F)(F)F)n1)c1c(F)cccc1F`: the outcome in assay [1] was “inactive [at 9.29 µM]”. Further, the activity change, negative = cytotoxicity in assay [2] was 7.74% [at 9.29 µM].
For `CC(=O)OC1CC2(C)C(CCC(C)C23Cc2c(O)cc4c(c2O3)CNC4=O)C(C)(C)C1O` (stereo not drawn), the Potency result in assay [1] and in assay [2] was “inactive” each time.
As for `CC1(C)C=Cc2c(ccc3c2N=C2C(C)(C)[C@@H]4C[C@]56CCCN5C(=O)[C@@]4(C[C@]23O)NC6=O)O1`, the Potency entry in assay [1] and in assay [2] was “inactive” throughout.
In the case of `C=C1CC[C@H]2[C@@](C)(CCC(OC3OC(CO)C(O)C(O)C3O)[C@@]2(C)CO)C1C(=O)CC1=CCOC1=O` (stereo partly drawn), the Potency result in assay [1] and in assay [2] was “inactive” in each case.
On to `C[C@H]1CC[C@@]2(OC1)O[C@H]1CC3C4CC[C@H]5C[C@@H](O[C@@H]6O[C@H](CO)[C@H](O[C@@H]7O[C@H](CO)[C@@H](O)[C@H](O[C@@H]8OC[C@@H](O)[C@H](O)[C@H]8O)[C@H]7O[C@@H]7O[C@H](CO)[C@@H](O)[C@H](O)[C@H]7O)[C@H](O)[C@H]6O)[C@H](O)C[C@]5(C)C4=CC(=O)[C@]3(C)[C@H]1[C@@H]2C` (stereo partly drawn), for which the outcome in assay [1] was “inactive [at 9.29 µM]”. Besides, the activity change, negative = cytotoxicity in assay [2] was 4.95% [at 9.29 µM].
With `CC(=O)NC(C(=O)OC1CCC(C)(C)C2CC=C3C(=O)OCC3C12C)C(C)C` (stereo not drawn), the Potency entry in assay [1] and in assay [2] was “inactive” each time.
As to `Cc1ncc([N+](=O)[O-])n1C[C@H](O)CN1CCOCC1`, the Potency result in assay [1] and in assay [2] was “inactive” throughout.
In the case of `CC(=O)OC1CC(=O)C2(C)C3CC4=C(OC(C)CC4=O)OC3(C)CCC2C1(C)C` (stereo not drawn), the Potency result in assay [1] and in assay [2] was “inactive” in each case.
With `COC(=O)C1(C)CCCC2(C)c3ccc(C(C)C)cc3C(O)C(O)C12` (stereo not drawn), the Potency result in assay [1] and in assay [2] was “inactive” in each case.
For the molecule `C=C1CC23CC1CCC2C12OC(=O)C(C)(C(O)C(O)C1O)C2C3C(=O)O` (stereo not drawn), the Potency result in assay [1] and in assay [2] was “inactive” in each case.
Consider `C=C[C@H]1[C@H](O[C@@H]2O[C@H](CO)[C@@H](O)[C@H](O)[C@H]2O)OC=C2C(=O)N3Cc4c([nH]c5ccccc5c4=O)[C@@H]3C[C@H]21`, for which the Potency entry in assay [1] and in assay [2] was “inactive” in each case.
With `CC(C)C1CCC(CO)=CC1/C=C(\CO)C(=O)OCC1(O)CCC(C(C)C)C2C=C(C(=O)O)COC(=O)C21` (stereo not drawn), the Potency entry in assay [1] and in assay [2] was “inactive” each time.
On to `COc1cc(C(=O)OC[C@H]2O[C@@H](OC(C)(C)C(=O)O)[C@H](O)[C@@H](O)[C@@H]2O)cc(OC)c1O`, for which the Potency result in assay [1] and in assay [2] was “inactive” throughout.
For the molecule `COC(=O)C1=CO[C@@H](O[C@@H]2O[C@H](CO)[C@@H](O)[C@H](O)[C@H]2O)[C@@H]2[C@@H](C)[C@@H](OC(=O)/C=C/c3ccccc3)[C@@H](O)[C@H]12`, the Potency entry in assay [1] and in assay [2] was “inactive” each time.
For the molecule `C=CC(C)(O)CC/C=C(\C)C(=O)O[C@@H]1[C@@H](O)[C@H](OC(C)(C=C)CC/C=C(\C)C(=O)O)O[C@H](CO)[C@H]1OC(=O)/C(C)=C/CCC(C)(O)C=C` (stereo partly drawn), the Potency entry in assay [1] and in assay [2] was “inactive” in each case.
In the case of `COC(=O)[C@H](Cc1ccc([N+](=O)[O-])cc1)NC(=O)c1cccc2ccccc12`, the Potency result in assay [1] and in assay [2] was “inactive” each time.
With `CC1(C)CC[C@]2(C(=O)O)CC[C@]3(C)C(=CCC4[C@@]5(C)CC[C@H](O[C@@H]6O[C@H](C(=O)O)[C@@H](O)[C@H](O[C@@H]7O[C@H](CO)[C@H](O)[C@H](O)[C@H]7O)[C@H]6O[C@@H]6O[C@H](CO)[C@@H](O)[C@H](O)[C@H]6O)C(C)(C)C5CC[C@]43C)[C@@H]2C1` (stereo partly drawn), in assay [1], the outcome was “inactive [at 5.11 µM]”. Also, the activity change, negative = cytotoxicity in assay [2] is 3.75% [at 5.11 µM].
As for `CC1CCC2C(C)(C)[C@H](O)CC[C@]2(C)C12Cc1c(O)cc3c(c1O2)CN(C(CCC(=O)O)C(=O)O)C3=O` (stereo partly drawn), the Potency result in assay [1] and in assay [2] was “inactive” in each case.
Regarding `CC(=O)O[C@@H]1CC2C(C)(C)C(=O)C=C[C@]2(C)C2CC[C@]3(C)C(=CC(=O)[C@@H]3c3ccoc3)[C@@]21C` (stereo partly drawn), the Potency entry in assay [1] and in assay [2] was “inactive” throughout.
On to `COc1cc(/C=C/C(=O)OCC2OC(OC3(CO)OC(CO)C(O)C3O)C(O)C(O)C2O)ccc1O` (stereo not drawn), for which the Potency entry in assay [1] and in assay [2] was “inactive” in each case.
`NC1(c2ccc(NC(=O)c3ccnc(-c4cc(C(=O)O)ccn4)c3)cc2)CC1`: the Potency result in assay [1] and in assay [2] was “inactive” throughout.
On to `CC1CC2(O)OC(=O)C3=C2C(CCC3)[C@@]12C[C@@H](c1ccoc1)OC2=O` (stereo partly drawn), for which the Potency result in assay [1] and in assay [2] was “inactive” throughout.
On to `CC(CC(C)O[C@@H]1O[C@H](CO)[C@@H](O)[C@H](O)[C@H]1O)OC(=O)/C=C/c1ccc(O)cc1` (stereo partly drawn), for which the Potency entry in assay [1] and in assay [2] was “inactive” throughout.

These data come from PubChem BioAssay (NCATS).
